# Source: PubChem
# Many of the other results were omitted from the sample, so hits are more common in it than they were.
# miR122 inh: miR-122 suppressors via Renilla sensor increase, primary screen, cell-based, Huh7 psiCHECK-miR122, Renilla luciferase, single point; 48 h; activation, % at 12.5 µM; 340,000 compounds, 0.14% hits;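 active = mean activation of 30% or more, with every replicate also reaching 30%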;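 also: 0% = median of neutral control wells and 100% = median of positive control wells; higher luciferase signal means stronger suppression of miR-122 activity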
# The depositor's hits bear a star.
SMILES,miR122 inh
C[C@H]1CN([C@@H](C)CO)C(=O)c2cccc(NC(=O)Nc3ccc4c(c3)OCO4)c2O[C@@H]1CN(C)CC1CCCCC1,-97
Cc1nn(C)cc1NC(=O)C[C@@H]1CC[C@H]2[C@@H](COc3ccc(NC(=O)Nc4cccc(Cl)c4)cc3C(=O)N2C)O1,48*
NC1=NC[C@@H](CC2CCCCC2)N1CCc1cc(C(F)(F)F)cc(C(F)(F)F)c1,35*
CNC(=O)C[C@@H]1CC[C@@H]2[C@H](COc3ccc(NC(=O)Nc4cccc(C)c4)cc3C(=O)N2C)O1,47*
C[C@@H]1CN([C@@H](C)CO)C(=O)c2cc(C#CC3CC3)cnc2O[C@H]1CN(C)Cc1ccncc1,-1
CC(C)CC#Cc1ccc2c(c1)O[C@@H](CN(C)C(=O)NC1CCCC1)[C@@H](C)CN([C@@H](C)CO)S2(=O)=O,-14
COc1ccc(-c2ccc3c(c2)O[C@@H](CN(C)C(=O)c2ccccc2F)[C@H](C)CN([C@H](C)CO)S3(=O)=O)cc1,-11
COCC#Cc1ccc2c(c1)O[C@H](CN(C)C(=O)C1CCCCC1)[C@@H](C)CN([C@H](C)CO)S2(=O)=O,-12
CCCN1C[C@H](C)[C@@H](OC)CN(C)C(=O)c2ccc(NC(=O)COC)cc2OC[C@@H]1C,0
C[C@@H]1CN([C@H](C)CO)C(=O)c2cc(-c3cccc(F)c3)cnc2O[C@H]1CN(C)Cc1cncnc1,-5
COCC#Cc1cnc2c(c1)C(=O)N([C@@H](C)CO)C[C@@H](C)[C@@H](CN(C)C(=O)C1CCOCC1)O2,-10
C[C@H](CO)N1C[C@H](C)[C@H](CN(C)C(=O)CC2CC2)Oc2cc(-c3ccccc3)ccc2S1(=O)=O,-10
C[C@H](CO)N1C[C@H](C)[C@@H](CN(C)CC2CCCCC2)OCCCC[C@H](C)Oc2ccc(NC(=O)Nc3cccc4ccccc34)cc2C1=O,34*
C/C=C/c1cnc2c(c1)C(=O)N([C@@H](C)CO)C[C@H](C)[C@H](CN(C)C(=O)Cc1cccnc1)O2,-1
C[C@@H]1CN([C@H](C)CO)S(=O)(=O)c2ccc(-c3ccccc3)cc2O[C@@H]1CN(C)Cc1cncnc1,-9
CCC(=O)N1[C@H](CN(C(C)C)S(C)(=O)=O)[C@@H](c2ccccc2)[C@@H]1CO,92*
COCC(=O)N(C)C[C@H]1Oc2ncc(C#Cc3ccncc3)cc2C(=O)N([C@@H](C)CO)C[C@@H]1C,7
COc1ccccc1C#Cc1ccc2c(c1)O[C@H](CN(C)Cc1cccnc1)[C@@H](C)CN([C@@H](C)CO)S2(=O)=O,40*
Cc1ccccc1-c1ccc2c(c1)O[C@H](CN(C)C(=O)Nc1ccccc1)[C@H](C)CN([C@H](C)CO)S2(=O)=O,-16
CO[C@H]1CN(C)C(=O)c2cc(NC(C)=O)ccc2OC[C@@H](C)N(C(=O)c2ccccc2)C[C@@H]1C,1
C[C@@H]1CN([C@H](C)CO)C(=O)c2cc(NC(=O)Cc3ccccc3)ccc2O[C@@H](C)CCCCO[C@H]1CN(C)Cc1ccc(C(F)(F)F)cc1,31*
C[C@H]1CN([C@@H](C)CO)C(=O)c2cc(-c3ccc(C(=O)N(C)C)cc3)cnc2O[C@@H]1CN(C)C(=O)c1cccnc1,2
C[C@@H]1CN([C@H](C)CO)S(=O)(=O)c2ccc(C3=CCCCC3)cc2O[C@@H]1CN(C)Cc1ccccc1,-92
Cc1ccsc1/C=N/NC(=O)CSCc1ccc(Cl)cc1,36*
C[C@@H]1CN([C@@H](C)CO)C(=O)c2cc(-c3cccnc3)cnc2O[C@@H]1CN(C)S(C)(=O)=O,-9
SMILES,miR122 inh
C[C@@H]1CN([C@@H](C)CO)C(=O)c2cc(-c3ccccc3F)cnc2O[C@@H]1CN(C)C(=O)C1CCCCC1,-11
COc1ccc(C#Cc2cnc3c(c2)C(=O)N([C@H](C)CO)C[C@@H](C)[C@@H](CN(C)CC2CCCC2)O3)cc1,8
C[C@H](CO)N1C[C@H](C)[C@H](CN(C)CC2CCOCC2)Oc2ncc(C3=CCCCC3)cc2C1=O,7
C[C@@H]1CN([C@@H](C)CO)C(=O)c2cc(NC(=O)CCC(F)(F)F)ccc2O[C@@H]1CN(C)C(=O)Nc1ccc2c(c1)OCO2,-92
CCCC#Cc1ccc2c(c1)O[C@H](CN(C)C(=O)NCCC)[C@@H](C)CN([C@@H](C)CO)S2(=O)=O,-16
Cc1ccccc1-c1ccc2c(c1)O[C@@H](CN(C)C(=O)Nc1ccc(F)cc1)[C@@H](C)CN([C@@H](C)CO)S2(=O)=O,38*
COc1ccccc1S(=O)(=O)N(C)C[C@@H]1Oc2ncc(-c3ccc(C)cc3)cc2C(=O)N([C@H](C)CO)C[C@H]1C,8
COCC#Cc1cnc2c(c1)C(=O)N([C@H](C)CO)C[C@H](C)[C@H](CN(C)C(=O)Cc1ccccc1)O2,-11
C[C@@H]1CN([C@H](C)CO)C(=O)c2cc(C#Cc3ccccc3)cnc2O[C@H]1CN(C)C(=O)c1ccccn1,5
C/C=C/c1ccc2c(c1)O[C@@H](CN(C)S(=O)(=O)c1ccccc1OC)[C@H](C)CN([C@@H](C)CO)S2(=O)=O,-3
COc1ccccc1-c1ccc2c(c1)O[C@@H](CN(C)S(=O)(=O)c1ccccc1)[C@@H](C)CN([C@@H](C)CO)S2(=O)=O,1
Cc1ccc(-c2cnc3c(c2)C(=O)N([C@H](C)CO)C[C@@H](C)[C@H](CN(C)C(=O)Cc2ccncc2)O3)cc1,5
